# According to article PMC7862700, “An all-to-all approach to the identification of sequence-specific readers for epigenetic DNA modifications on cytosine”:
# Legend:
# Assay in all cases: DAPPL (digital affinity profiling via proximity ligation, sequencing); 10 mM Tris-HCl pH 7.5, 50 mM NaCl, 1 mM DTT, 4% glycerol, room temperature, 30 min; GST-TFs on glutathione beads, 16-mer random dsDNA library, 0.1% formaldehyde crosslink after washing; high values mean tight binding
# Settings in all cases: protein: recombinant; tags: N-terminal GST; dsDNA, one strand shown
# ELK1 = biological target: T1, ELK1 (Homo sapiens, UniProt P19419 1-428)
# T1 sequence: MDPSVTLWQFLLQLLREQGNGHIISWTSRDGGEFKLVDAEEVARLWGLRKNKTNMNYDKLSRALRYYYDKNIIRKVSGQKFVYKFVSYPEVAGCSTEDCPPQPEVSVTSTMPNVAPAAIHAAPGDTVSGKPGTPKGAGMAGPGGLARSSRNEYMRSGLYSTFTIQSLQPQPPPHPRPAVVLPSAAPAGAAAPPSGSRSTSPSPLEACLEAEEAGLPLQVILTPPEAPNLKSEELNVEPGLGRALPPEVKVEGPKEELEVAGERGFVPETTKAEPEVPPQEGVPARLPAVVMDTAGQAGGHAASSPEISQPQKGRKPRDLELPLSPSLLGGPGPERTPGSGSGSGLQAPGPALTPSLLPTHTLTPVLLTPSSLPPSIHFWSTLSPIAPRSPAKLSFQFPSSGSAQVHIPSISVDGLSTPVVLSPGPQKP
# Method in brief: (§1)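 Pools were built from human transcription factors expressed in yeast as GST fusions, captured on glutathione beads and DNA-barcoded, along with a tag-only sample. Incubation with 200 nmole of a 16-mer random double-stranded DNA library lasted 30 min at room temperature in Tris/NaCl/DTT/glycerol buffer, and was followed by washing, 0.1% formaldehyde crosslinking, proximity ligation, PCR amplification and Illumina NextSeq500 sequencing. Binding signal is the quotient of each hexamer's read frequency for a factor and its frequency for the tag-only sample.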
# GABPA = biological target: T2, GABPA (Homo sapiens, UniProt Q06546 1-454)
# T2 sequence: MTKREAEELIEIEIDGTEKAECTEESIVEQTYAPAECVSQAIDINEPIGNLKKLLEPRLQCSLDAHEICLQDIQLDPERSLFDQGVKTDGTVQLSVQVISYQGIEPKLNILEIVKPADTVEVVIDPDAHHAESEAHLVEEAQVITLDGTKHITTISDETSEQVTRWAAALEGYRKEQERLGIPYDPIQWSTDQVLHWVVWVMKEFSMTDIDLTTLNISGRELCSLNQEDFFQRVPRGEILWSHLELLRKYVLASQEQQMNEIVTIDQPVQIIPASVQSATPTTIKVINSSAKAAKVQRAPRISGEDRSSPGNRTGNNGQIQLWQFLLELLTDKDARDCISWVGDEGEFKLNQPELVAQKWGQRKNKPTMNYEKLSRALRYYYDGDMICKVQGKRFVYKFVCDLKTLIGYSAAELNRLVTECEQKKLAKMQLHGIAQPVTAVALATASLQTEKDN
# Method in brief: as §1
# ERG = biological target: T3, ERG (Homo sapiens, UniProt P11308 1-479)
# T3 sequence: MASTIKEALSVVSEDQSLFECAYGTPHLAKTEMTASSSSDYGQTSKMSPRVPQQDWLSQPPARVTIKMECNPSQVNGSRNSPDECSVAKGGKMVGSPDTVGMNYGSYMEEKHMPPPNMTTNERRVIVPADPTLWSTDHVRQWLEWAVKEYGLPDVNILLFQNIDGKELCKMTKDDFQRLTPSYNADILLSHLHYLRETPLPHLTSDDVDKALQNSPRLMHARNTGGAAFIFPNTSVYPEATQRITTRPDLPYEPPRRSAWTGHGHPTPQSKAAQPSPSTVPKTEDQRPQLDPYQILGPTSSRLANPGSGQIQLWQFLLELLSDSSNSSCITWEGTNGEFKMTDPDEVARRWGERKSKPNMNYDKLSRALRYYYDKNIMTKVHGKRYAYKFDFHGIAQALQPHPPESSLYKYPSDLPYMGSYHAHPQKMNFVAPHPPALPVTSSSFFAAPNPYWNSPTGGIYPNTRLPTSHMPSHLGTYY
# Method in brief: as §1
# ELF1 = ELF1 (Homo sapiens, UniProt P32519 1-619)
# Method in brief: as §1
# EHF = biological target: T4, EHF (Homo sapiens, UniProt Q9NZC4 1-300)
# T4 sequence: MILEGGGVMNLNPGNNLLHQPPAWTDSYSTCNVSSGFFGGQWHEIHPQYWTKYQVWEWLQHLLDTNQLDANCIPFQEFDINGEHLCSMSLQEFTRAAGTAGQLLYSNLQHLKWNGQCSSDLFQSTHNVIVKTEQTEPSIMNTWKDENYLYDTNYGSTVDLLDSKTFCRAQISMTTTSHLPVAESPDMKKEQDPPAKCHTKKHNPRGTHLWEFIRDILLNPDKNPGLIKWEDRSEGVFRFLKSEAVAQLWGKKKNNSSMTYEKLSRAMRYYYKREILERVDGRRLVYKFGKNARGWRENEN
# Method in brief: as §1
# SPIB = SPIB (Homo sapiens, UniProt Q01892 1-262)
# Method in brief: as §1
# FEV = biological target: T5, FEV (Homo sapiens, UniProt Q99581 1-238)
# T5 sequence: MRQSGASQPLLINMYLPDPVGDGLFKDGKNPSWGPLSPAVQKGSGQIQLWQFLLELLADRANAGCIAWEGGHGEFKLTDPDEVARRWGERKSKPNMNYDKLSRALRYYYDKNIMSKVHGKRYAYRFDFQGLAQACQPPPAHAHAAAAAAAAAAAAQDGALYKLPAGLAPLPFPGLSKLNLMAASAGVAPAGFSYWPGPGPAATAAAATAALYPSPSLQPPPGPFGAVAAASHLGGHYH
# Method in brief: as §1
# ETV5 = ETV5 (Homo sapiens, UniProt P41161 1-510)
# Method in brief: as §1
# ELF4 = ELF4 (Homo sapiens, UniProt Q99607 1-663)
# Method in brief: as §1
# ELK4 = biological target: T6, ELK4 (Homo sapiens, UniProt P28324-2 1-405)
# T6 sequence: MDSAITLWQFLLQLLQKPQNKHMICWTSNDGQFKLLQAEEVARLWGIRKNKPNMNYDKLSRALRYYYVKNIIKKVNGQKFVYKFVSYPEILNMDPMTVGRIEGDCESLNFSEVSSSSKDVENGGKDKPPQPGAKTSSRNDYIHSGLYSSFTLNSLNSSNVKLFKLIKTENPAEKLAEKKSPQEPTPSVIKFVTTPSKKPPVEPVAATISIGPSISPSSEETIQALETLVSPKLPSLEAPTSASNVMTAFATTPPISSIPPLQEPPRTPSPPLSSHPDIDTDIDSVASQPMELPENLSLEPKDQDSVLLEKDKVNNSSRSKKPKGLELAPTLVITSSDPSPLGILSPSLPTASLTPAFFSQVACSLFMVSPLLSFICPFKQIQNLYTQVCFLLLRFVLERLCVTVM
# Method in brief: as §1
# ETV2 = biological target: T7, ETV2 (Homo sapiens, UniProt O00321 1-342)
# T7 sequence: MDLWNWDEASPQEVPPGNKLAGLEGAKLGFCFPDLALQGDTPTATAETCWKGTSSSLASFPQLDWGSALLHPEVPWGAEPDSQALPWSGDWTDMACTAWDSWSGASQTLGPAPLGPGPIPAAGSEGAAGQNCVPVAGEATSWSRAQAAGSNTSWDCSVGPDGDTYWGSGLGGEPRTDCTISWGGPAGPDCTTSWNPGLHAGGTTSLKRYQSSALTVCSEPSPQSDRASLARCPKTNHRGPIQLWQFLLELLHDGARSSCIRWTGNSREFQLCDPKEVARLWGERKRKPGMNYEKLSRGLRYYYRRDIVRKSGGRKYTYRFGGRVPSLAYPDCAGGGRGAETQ
# Method in brief: as §1
# ELF3 = biological target: T8, ELF3 (Homo sapiens, UniProt P78545 1-371)
# T8 sequence: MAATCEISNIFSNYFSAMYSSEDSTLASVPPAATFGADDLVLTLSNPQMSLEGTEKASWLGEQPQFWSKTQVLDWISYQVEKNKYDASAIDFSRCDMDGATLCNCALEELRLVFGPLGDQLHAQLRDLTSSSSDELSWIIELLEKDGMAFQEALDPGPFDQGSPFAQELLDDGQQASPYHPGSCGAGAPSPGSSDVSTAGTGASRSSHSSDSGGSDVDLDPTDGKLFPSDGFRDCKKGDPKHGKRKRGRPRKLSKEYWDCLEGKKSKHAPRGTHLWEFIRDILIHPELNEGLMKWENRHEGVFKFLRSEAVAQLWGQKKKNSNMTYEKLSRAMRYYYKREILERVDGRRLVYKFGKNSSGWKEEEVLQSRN
# Method in brief: as §1
# ETV1 = ETV1 (Homo sapiens, UniProt P50549 1-477)
# Method in brief: as §1
# ERF = biological target: T9, ERF (Homo sapiens, UniProt P50548 1-548)
# T9 sequence: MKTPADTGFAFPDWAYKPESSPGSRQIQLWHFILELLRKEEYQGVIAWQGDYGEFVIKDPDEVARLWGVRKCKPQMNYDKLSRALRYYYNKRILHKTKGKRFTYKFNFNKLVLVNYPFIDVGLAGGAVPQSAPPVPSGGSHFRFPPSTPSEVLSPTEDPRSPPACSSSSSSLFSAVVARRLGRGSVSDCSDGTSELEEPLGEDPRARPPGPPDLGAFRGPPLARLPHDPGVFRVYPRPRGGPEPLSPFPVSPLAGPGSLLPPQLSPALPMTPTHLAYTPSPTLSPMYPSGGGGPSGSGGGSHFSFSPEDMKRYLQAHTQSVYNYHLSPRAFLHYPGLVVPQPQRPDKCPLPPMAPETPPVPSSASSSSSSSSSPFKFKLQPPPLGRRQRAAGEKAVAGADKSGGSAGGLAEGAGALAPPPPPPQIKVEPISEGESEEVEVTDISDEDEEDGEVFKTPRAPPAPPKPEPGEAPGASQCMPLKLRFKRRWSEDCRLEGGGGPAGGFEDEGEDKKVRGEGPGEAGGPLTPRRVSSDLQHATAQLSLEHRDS
# Method in brief: as §1
# ETV3L = biological target: T10, ETV3L (Homo sapiens, UniProt Q6ZN32 1-361)
# T10 sequence: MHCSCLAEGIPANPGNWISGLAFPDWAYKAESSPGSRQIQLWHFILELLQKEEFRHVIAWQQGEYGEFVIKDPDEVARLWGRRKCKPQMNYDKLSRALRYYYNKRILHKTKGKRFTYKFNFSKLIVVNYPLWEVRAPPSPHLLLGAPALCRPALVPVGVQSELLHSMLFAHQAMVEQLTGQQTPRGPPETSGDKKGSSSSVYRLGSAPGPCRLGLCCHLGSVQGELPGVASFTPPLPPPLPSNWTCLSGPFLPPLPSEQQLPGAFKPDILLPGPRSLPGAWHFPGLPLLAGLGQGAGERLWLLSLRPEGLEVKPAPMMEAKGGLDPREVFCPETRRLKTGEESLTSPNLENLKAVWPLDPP
# Method in brief: as §1
# ETS2 = biological target: T11, ETS2 (Homo sapiens, UniProt P15036 1-469)
# T11 sequence: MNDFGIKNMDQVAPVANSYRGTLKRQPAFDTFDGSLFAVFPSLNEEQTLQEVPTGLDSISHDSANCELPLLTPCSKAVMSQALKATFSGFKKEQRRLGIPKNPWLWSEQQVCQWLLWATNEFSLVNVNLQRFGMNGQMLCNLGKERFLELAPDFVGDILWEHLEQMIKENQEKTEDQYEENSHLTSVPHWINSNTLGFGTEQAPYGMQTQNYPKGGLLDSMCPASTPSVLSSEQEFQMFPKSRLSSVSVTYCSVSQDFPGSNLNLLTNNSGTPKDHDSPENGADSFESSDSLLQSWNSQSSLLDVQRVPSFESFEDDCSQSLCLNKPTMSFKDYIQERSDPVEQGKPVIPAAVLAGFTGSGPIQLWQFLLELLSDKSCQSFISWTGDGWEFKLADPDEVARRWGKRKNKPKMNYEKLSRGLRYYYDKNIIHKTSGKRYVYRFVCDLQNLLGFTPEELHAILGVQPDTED
# Method in brief: as §1
# ETV7 = biological target: T12, ETV7 (Homo sapiens, UniProt Q9Y603 1-341)
# T12 sequence: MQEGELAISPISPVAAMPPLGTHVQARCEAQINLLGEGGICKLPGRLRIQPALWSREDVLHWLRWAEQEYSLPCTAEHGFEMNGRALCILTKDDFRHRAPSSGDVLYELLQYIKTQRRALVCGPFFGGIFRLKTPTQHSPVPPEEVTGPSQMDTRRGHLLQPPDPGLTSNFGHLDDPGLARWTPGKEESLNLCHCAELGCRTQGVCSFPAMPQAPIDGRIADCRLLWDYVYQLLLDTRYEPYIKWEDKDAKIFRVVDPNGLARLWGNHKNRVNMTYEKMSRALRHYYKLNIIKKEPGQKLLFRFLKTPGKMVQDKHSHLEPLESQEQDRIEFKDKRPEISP
# Method in brief: as §1
# ETV3 = biological target: T13, ETV3 (Homo sapiens, UniProt P41162-2 1-143)
# T13 sequence: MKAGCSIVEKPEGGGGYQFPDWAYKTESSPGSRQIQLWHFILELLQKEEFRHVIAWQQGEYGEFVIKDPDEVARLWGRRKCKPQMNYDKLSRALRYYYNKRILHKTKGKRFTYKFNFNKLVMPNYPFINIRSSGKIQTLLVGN
# Method in brief: as §1
# ETV6 = ETV6 (Homo sapiens, UniProt P41212 1-452)
# Method in brief: as §1
# Chain of ELF4 (Q99607 whole entry): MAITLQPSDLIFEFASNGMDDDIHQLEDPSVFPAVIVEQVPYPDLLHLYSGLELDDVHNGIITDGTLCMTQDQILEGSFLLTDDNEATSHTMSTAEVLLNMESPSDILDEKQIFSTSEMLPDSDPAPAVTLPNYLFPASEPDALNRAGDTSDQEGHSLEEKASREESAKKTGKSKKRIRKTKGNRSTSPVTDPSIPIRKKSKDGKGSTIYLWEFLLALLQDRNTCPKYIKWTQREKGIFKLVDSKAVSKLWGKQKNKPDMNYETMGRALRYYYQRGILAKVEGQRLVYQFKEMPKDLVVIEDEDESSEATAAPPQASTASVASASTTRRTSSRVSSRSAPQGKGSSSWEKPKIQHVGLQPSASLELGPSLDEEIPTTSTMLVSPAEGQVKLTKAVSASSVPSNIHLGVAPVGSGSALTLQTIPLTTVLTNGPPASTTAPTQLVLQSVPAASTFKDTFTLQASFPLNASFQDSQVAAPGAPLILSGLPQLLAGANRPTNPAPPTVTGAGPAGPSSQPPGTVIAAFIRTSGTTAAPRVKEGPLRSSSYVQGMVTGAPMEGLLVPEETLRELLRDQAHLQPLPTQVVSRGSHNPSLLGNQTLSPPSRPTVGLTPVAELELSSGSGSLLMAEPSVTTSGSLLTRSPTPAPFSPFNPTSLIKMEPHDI
# Chain of ETV5 (P41161 whole entry): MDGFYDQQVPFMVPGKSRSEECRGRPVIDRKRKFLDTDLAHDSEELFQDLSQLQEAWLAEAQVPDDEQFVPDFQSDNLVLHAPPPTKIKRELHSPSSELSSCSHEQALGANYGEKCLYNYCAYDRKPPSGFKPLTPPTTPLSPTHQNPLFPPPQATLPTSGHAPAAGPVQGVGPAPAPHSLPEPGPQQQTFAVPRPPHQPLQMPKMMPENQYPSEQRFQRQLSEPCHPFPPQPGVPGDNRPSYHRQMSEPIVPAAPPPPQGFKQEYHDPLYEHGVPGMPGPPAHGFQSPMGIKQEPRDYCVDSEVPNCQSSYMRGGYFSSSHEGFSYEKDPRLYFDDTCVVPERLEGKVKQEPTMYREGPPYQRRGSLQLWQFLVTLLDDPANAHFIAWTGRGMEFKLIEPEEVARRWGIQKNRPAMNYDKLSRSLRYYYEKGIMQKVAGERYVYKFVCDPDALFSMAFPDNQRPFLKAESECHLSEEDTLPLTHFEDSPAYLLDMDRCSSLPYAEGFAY
# Chain of ELF1 (P32519 whole entry): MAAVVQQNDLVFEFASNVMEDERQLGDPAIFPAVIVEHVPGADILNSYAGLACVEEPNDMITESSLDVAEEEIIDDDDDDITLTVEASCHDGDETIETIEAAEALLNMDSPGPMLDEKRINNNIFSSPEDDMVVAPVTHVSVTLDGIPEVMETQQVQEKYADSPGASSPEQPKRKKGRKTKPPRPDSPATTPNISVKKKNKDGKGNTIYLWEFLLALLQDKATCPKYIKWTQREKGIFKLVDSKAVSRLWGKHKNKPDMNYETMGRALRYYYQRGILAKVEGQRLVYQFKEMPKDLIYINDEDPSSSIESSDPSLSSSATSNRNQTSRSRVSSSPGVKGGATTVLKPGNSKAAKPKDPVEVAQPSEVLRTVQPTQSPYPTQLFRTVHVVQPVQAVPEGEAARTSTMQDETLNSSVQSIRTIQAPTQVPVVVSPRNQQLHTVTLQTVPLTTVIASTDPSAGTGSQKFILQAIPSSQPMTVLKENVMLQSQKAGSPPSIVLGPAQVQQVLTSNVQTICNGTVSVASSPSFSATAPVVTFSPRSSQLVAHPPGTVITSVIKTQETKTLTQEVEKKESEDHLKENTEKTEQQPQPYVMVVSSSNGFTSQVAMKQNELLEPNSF
# Chain of ETV6 (P41212 whole entry): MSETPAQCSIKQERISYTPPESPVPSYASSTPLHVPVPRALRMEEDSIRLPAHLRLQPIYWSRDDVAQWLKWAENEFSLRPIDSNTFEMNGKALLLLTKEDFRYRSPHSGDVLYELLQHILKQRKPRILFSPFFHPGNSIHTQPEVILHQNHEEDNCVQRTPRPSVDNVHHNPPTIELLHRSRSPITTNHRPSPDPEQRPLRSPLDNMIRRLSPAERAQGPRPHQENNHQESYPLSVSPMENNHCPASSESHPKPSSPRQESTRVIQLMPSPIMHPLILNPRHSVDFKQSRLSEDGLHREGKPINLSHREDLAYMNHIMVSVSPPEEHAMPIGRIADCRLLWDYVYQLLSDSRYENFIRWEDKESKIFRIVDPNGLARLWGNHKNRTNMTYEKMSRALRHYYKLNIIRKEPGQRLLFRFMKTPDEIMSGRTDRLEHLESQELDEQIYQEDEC
# Chain of ETV1 (P50549 whole entry): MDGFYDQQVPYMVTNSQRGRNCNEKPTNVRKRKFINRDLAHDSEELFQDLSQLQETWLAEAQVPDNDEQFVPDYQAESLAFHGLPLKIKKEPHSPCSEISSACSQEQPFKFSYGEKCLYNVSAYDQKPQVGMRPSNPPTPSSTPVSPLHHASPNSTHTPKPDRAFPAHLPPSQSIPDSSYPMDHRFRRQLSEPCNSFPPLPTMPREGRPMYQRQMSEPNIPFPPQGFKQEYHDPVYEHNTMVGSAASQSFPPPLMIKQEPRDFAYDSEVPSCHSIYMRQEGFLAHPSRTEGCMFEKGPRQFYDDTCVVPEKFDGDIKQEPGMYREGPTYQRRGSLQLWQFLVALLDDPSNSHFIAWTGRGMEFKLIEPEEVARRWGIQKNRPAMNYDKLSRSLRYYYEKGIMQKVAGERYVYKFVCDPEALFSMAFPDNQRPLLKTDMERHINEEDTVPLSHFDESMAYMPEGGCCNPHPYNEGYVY
# Chain of SPIB (Q01892 whole entry): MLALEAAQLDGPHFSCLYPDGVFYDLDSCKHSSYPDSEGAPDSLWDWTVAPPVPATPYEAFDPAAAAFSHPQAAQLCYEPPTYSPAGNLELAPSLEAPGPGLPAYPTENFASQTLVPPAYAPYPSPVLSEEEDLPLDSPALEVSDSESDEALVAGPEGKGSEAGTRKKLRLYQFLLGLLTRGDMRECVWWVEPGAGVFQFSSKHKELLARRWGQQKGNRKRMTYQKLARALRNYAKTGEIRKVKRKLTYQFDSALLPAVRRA
sequence,measurement,setting,value
TGGCCG,binding signal,ELK1,"1.19 fold enrichment (6-mer frequency, TF over GST control)"
same,binding signal,GABPA,"1.15 fold enrichment (6-mer frequency, TF over GST control)"
same,binding signal,ERG,"1.19 fold enrichment (6-mer frequency, TF over GST control)"
same,binding signal,ELF1,"1.08 fold enrichment (6-mer frequency, TF over GST control)"
same,binding signal,EHF,"1.02 fold enrichment (6-mer frequency, TF over GST control)"
same,binding signal,SPIB,"1.17 fold enrichment (6-mer frequency, TF over GST control)"
same,binding signal,FEV,"1.22 fold enrichment (6-mer frequency, TF over GST control)"
same,binding signal,ETV5,"1.17 fold enrichment (6-mer frequency, TF over GST control)"
same,binding signal,ELF4,"1.08 fold enrichment (6-mer frequency, TF over GST control)"
same,binding signal,ELK4,"1.06 fold enrichment (6-mer frequency, TF over GST control)"
same,binding signal,ETV2,"1.04 fold enrichment (6-mer frequency, TF over GST control)"
same,binding signal,ELF3,"1.14 fold enrichment (6-mer frequency, TF over GST control)"
same,binding signal,ETV1,"1.04 fold enrichment (6-mer frequency, TF over GST control)"
same,binding signal,ERF,"1.05 fold enrichment (6-mer frequency, TF over GST control)"
same,binding signal,ETV3L,"1.07 fold enrichment (6-mer frequency, TF over GST control)"
same,binding signal,ETS2,"1.06 fold enrichment (6-mer frequency, TF over GST control)"
same,binding signal,ETV7,"1.06 fold enrichment (6-mer frequency, TF over GST control)"
same,binding signal,ETV3,"1.11 fold enrichment (6-mer frequency, TF over GST control)"
same,binding signal,ETV6,"1.11 fold enrichment (6-mer frequency, TF over GST control)"
